The panel holds about 83,000 compounds, 20% with a hit somewhere; the sample as a whole holds those more often.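 Treatment: one concentration, 48 hours, 96-well format. Scoring: percent growth, with anything below 10 considered active.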 Values without a mark were called inactive. Activity calls are given as the source filed them.

Test in all cases: NCI-60 one-dose screen, 48 h (100 = growth as untreated, 0 = no growth, -100 = all killed)
Experiment [1] concerns DU-145 prostate. The following applies: 10 µM unless noted.
Experiment [2] has as its system K-562 leukemia. The following applies: 10 µM unless noted.
Experiment [3] concerns MALME-3M melanoma. The note with it: 10 µM unless noted.
Experiment [4] relates to MDA-MB-231 breast. The following applies: 10 µM unless noted.
In experiment [5] the test system is SF-268 CNS. The following applies: 10 µM unless noted.
Experiment [6] has as its system SF-295 CNS. The following applies: 10 µM unless noted.
Experiment [7] has as its system SF-539 CNS. The note with it: 10 µM unless noted.
Experiment [8] has as its system UACC-257 melanoma. The note with it: 10 µM.
For experiment [9], the system named is M14 melanoma. The following applies: 10 µM unless noted.
In experiment [10] the test system is RXF 393 renal. The note with it: 10 µM unless noted.

`Cc1ccc(-c2cc(-c3ccc(N(C)C)cc3)n3c(n2)nc2ccccc23)cc1`: the growth was 87.2% in [1]; 29.2% in [2]; 96.1% in [3]; 66% in experiment [4]; 88.7% in experiment [5]; 55% in experiment [6]. In addition, the results for the growth in [7], in [8] and in [9] were 89.8%, 65.8% and 77.2%, respectively.

As to `C/C(=C(/c1ccc(O)cc1)c1ccc(OCCN2CCCC2)cc1)c1ccc(Cl)cc1`, the growth was 65.1% in experiment [1]; -39.9% (active) in [3]; 40.9% in [4]; 3.89% (active) in [10]; 60.9% in experiment [5]; 67.8% in [6]. Besides, the growth in experiment [7] is 0.146% (active); in [8] it was -77.6% (active); in experiment [9] it was -64.7% (active).

Turning to `C=CCn1c(SCC(=O)Nc2cccc(C(=O)/C=C/c3ccc(OC)c(OC)c3)c2)nc2ccccc2c1=O`, the growth in [1] was 95.2%; in experiment [3], 84.7%; in experiment [4], 89.7%; in experiment [10], 87.9%; in [5], 89.1%; in experiment [6], 104%. The growth in experiment [7] is 90.3%; in [8], 108%; in experiment [9], 114%.

On to `Cc1ccc(/C=C/c2nn3c(-c4ccco4)nnc3s2)cc1`, for which the growth in experiment [1] is 99.7%; in experiment [3], 106%; in experiment [4], 110%; in [10], 95.5%; in [5] it was 104%; in experiment [6], 95.7%. In addition, the growth in [7] was 94.7%; in [8] it was 112%; in [9] it was 94.8%.

As for `COc1ccc([C@H]2[C@H](O)C(=O)N2c2cc(OC)c(OC)c(OC)c2)cc1Cl`, the growth is 18.3% in [1]; 65.9% in experiment [3]; 26.9% in [4]; 24.3% in experiment [10]; 44.7% in [5]; 5.44% (active) in experiment [6]. The growth was -9.87% (active) in experiment [7], 40.8% in [8] and 10.3% in experiment [9].

As to `CC1OC(O[C@@H]2[C@H](O)C(CO)OC(O[C@H]3COC(O[C@H]4CC[C@]5(C)[C@H]6CC[C@]78OC[C@@]9(CC[C@](C)(C=O)C[C@H]97)C(=O)C[C@@]8(C)[C@]6(C)CC[C@H]5C4(C)C)[C@@H](O)[C@@H]3O)[C@H]2OC2OC[C@@H](O)[C@@H](O)[C@@H]2O)[C@@H](O)[C@@H](O)[C@H]1O` (stereo partly specified), the growth was 108% in experiment [1]; 98.2% in experiment [3]; 79.7% in experiment [4]; 87.4% in experiment [10]; 95.9% in experiment [5]; 89.9% in experiment [6]. Further, the growth in experiment [7] was 99.8%; in [8] it was 95.3%; in [9], 96.9%.

As to `Cc1cccc(NC(c2cc3cccc4ccc5cccc2c5c43)c2nnnn2C(C)(C)C)c1C` (stereo unspecified), the growth in [1] was 104%; in [2] it was 96.6%; in experiment [3], 92.9%; in [4], 78.6%; in [5], 91.1%; in experiment [6], 87.2%. Also, the growth in [7] was 86.5%; in experiment [8], 94%; in experiment [9] it was 94.4%.

With `COc1ccc(NC(=O)Cn2cc(CN3C(=O)c4ccc([N+](=O)[O-])cc4C3=O)nn2)cc1`, the growth is 113% in [1]; 98.1% in experiment [2]; 101% in [3]; 91.4% in [4]; 109% in experiment [5]; 113% in experiment [6]. In addition, the growth in experiment [7] was 100%; in [8] it was 97.7%; in [9] it was 108%.

As for `CS(=O)c1nccc(-c2c(-c3ccc(F)c(OCc4ccc(F)cc4)c3)nc3sccn23)n1` (stereo unspecified), the growth was -9.49% (active) in experiment [1]; 92.3% in experiment [3]; 67.8% in experiment [4]; 87.6% in experiment [10]; 100% in [5]; 97.8% in experiment [6]. The growth in experiment [7] was 88.4%; in [8], -24.6% (active); in [9] it was 81.6%.

With `C=C1C(=O)O[C@@H]2C[C@@H](C)/C=C\C(=O)[C@](C)(OC(C)=O)C[C@H](OC(=O)/C(C)=C\C)[C@@H]12`, the growth in experiment [1] is 3.77% (active); in experiment [3] it was -36.4% (active); in experiment [4], -71.8% (active); in [10], -88.1% (active); in [5], -1.46% (active); in [6], 70.6%. In addition, the growth in [7] was -57.5% (active); in experiment [8] it was -76.1% (active); in experiment [9] it was -37.1% (active).

Turning to `COc1ccc(-c2oc3cc(O)cc(O)c3c(=O)c2OC)cc1O`, the growth was 15.7% in experiment [1]; 68.8% in experiment [3]; 32.7% in experiment [4]; -29.9% (active) in experiment [10]; 45.2% in [5]; -24.1% (active) in [6]. The growth in experiment [7] is -34.6% (active); in [8], 78.8%; in experiment [9] it was 28.3%.

Take `C=CCn1c(SCC(=O)Nc2cccc(C(=O)/C=C/c3cc(OC)c(OC)c(OC)c3)c2)nc2ccccc2c1=O`: the growth in experiment [1] is 13.7%; in experiment [3], 71%; in [4], 29.5%; in experiment [10], 17.1%; in experiment [5], 70.3%; in [6], 83.5%. For the same compound, the growth in experiment [7] was 21.1%; in experiment [8], 80.9%; in [9], 63%.

Take `CC1OC(O[C@@H]2[C@H](O)C(CO)OC(O[C@H]3COC(O[C@H]4CC[C@]5(C)[C@H]6CC[C@]78OC[C@@]9(CCC(C)(C)C[C@H]97)[C@H](O)C[C@@]8(C)[C@]6(C)CC[C@H]5C4(C)C)[C@@H](OC4OC(CO)[C@@H](O)[C@@H](O)[C@@H]4O)[C@@H]3O)[C@H]2OC2OC[C@@H](O)[C@@H](O)[C@@H]2O)[C@@H](O)[C@@H](O)[C@H]1O` (stereo partly specified): the growth in experiment [1] is -79.7% (active); in experiment [3], -70.6% (active); in experiment [4] it was -72.2% (active); in [10] it was -92% (active); in [5], -65.9% (active); in [6] it was -92.3% (active). In addition, the growth was -80.5% (active) in experiment [7], -76.2% (active) in experiment [8] and -80.7% (active) in experiment [9].

On to `C/C(Cc1ccc(Cl)cc1)=C(/c1ccccc1)c1ccc(OCCN)cc1`, for which the growth in experiment [1] is 106%; in experiment [3], 88.5%; in experiment [4], 98.7%; in experiment [10], 102%; in experiment [5] it was 94.2%; in experiment [6] it was 99.7%. Besides, the values for the growth in experiment [7], in experiment [8] and in experiment [9] were 99.7%, 106% and 95.7%, respectively.

Values taken from PubChem BioAssay (NCI).
